Data published in PubChem BioAssay (NCI).
This is part of a sample that, as a whole, favours compounds with a hit. Of some 83,000 tested, about 20% had one in any assay.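 Negative percent growth values reflect cell death: -40 means 40% of the cells present at the start died, and -100 means all died.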 Values without a mark were called inactive. Activity calls are given as the source filed them. Rule for the calls: active = growth percent below 10; inactive = the rest.

Each compound was assayed on COLO 205 colon (assay: NCI-60 one-dose screen, 48 h (100 = growth as untreated, 0 = no growth, -100 = all killed)). Conditions: 10 µM unless noted.

For `O=C(Nc1ncc(Cc2ccccc2)s1)c1ccc2c(c1)OCCO2`, which growth is on record?
Its growth is -13.3% (active).

How did the growth turn out when `COc1cc(/C=C/c2cc(/C=C/c3ccc(O)c(OC)c3)n(C(=O)Nc3ccc(C)cc3C)n2)ccc1O` was run?
The growth was -65.6% (active).

With `CC(C)(C)CC(C)(C)Nc1c(-c2c(O)c3ccccc3oc2=O)nc2sccn12` as the compound, how does the growth read?
Its growth is 102%.

How did the growth turn out when `COc1ccc(Cn2cc3c(c2)-c2oncc2CC3)cc1` was run?
The growth was 68.4%.
